TSHR agonist: TSH receptor (human) agonism; hit rate 0.48% among 73,000; HEK293-CNG-TSHR cells (CNG channel as cAMP sensor), membrane potential dye, cAMP; AID 926; P16473; Potency, µM (highest dose often 57.1 µM), inactives show at the top dose activation, most hits filed as activators; active = well fitted activation curve with a large enough effect in the main read-out, with a control signal flat, not every such curve was filed as active; inconclusive = small, poorly fitted or top-dose-only effect, or a change in a side signal; inactive = no such curve, though single readings can be large or run the other way; % of control where 0% means no effect;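 also: the control signal comes from parental cells without the receptor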
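HEK 293 cells stably expressing TSHR and a modified CNG channel, with CNG-only parental cells as counterscreen, were preloaded 60 min at room temperature with membrane potential dye containing 100 uM RO 20-1724. Compound exposure was 30 min, and depolarization was read as fluorescence at 590 nm.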
Luciferase inh: firefly luciferase inhibition; P08659; purified firefly luciferase, luminescence, 8 min; Potency, µM (doses to about 57.1 µM), for the others: at the highest dose activity change, negative = inhibition, usual class: inhibitors; hit rate 2.2% among 72,000; AID 411; also: % is scaled to controls: 0 for no effect and ±100 for the full control effect; nearly all actives have a fitted effect of over 40% in size
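Compounds were tested as concentration series (qHTS) against purified P. pyralis luciferase with luciferin and 10 uM ATP in 50 mM imidazole pH 7.2, 50 mM KCl, 7 mM MgCl2, 0.01% Tween 20, 0.05% BSA. Luminescence was read after 8 min at ambient temperature.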
GBA mod: modulators of human glucocerebrosidase; Potency, µM; AID 360; purified enzyme, resorufin glucoside fluorescence (screen aimed at inhibitors), 20 min; hit rate 1.1% among 48,000; P04062; in the data active = potency below about 15 µM; inconclusive = mostly about 16 µM to 33 µM;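 also: the screen sought inhibitors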
Target sequence (P04062 whole entry, looked up): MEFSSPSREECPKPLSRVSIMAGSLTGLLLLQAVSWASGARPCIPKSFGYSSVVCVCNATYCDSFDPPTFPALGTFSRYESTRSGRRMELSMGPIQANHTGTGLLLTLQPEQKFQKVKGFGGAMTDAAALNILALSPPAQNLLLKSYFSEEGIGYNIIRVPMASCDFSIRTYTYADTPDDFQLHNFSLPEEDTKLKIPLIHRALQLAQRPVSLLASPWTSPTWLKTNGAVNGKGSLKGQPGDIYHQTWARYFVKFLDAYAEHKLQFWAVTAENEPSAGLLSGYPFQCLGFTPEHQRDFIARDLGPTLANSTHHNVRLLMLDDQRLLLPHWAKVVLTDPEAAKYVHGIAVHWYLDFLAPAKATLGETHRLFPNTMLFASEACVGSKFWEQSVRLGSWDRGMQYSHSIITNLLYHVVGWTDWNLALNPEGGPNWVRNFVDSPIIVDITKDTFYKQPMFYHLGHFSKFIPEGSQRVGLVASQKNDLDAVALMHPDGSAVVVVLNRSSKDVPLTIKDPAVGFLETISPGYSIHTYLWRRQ
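Normal human glucocerebrosidase (0.2 nM final) was assayed with resorufin β-D-glucopyranoside (30 uM final) in 50mM citric acid/KH2PO4, 10mM sodium taurocholate, 0.01% tween-20, pH 5.9. Compounds were titrated; fluorescence (Ex 548, Em 600) read after 20 min at RT.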
Bst PK mod: alters activity of Bacillus stearothermophilus pyruvate kinase; hit rate 1.2% among 51,000; purified pyruvate kinase, luminescence ATP production; ribose 5-phosphate activator present at AC10; AID 361; Potency, µM; in the data active = potency below about 11 µM; inconclusive = mostly about 12 µM to 25 µM;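 the screen sought inhibitors and activators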;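 also: scaled between full activation by ribose 5 phosphate and full inhibition by luteolin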
HEK293 cAMP cs: raises cAMP in parental HEK293 cells, TSHR agonist counter-screen | hit rate 2.5% among 73,000 | AID 938 | parental HEK293 CNG cAMP sensor, membrane potential fluorescence | Potency, µM (titrated, usually from 57.1 µM), without a hit: at the highest dose activation, actives largely listed as activators; also: % of control where 0% means no effect; nearly all actives have a fitted effect of over 55% in size
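Counterscreen for endogenous-receptor signalling: CNG-channel HEK 293 cells report cAMP rise by membrane depolarization. After 60 min dye equilibration with 100 uM RO 20-1724, compounds incubated 30 min before bottom-read fluorescence at 590 nm.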
ERK AVP block: inhibitors of vasopressin-stimulated ERK signaling pathway; Potency, µM (top dose mostly 57.5 µM), for inactives: top-dose activity, negative = inhibition, usual class: inhibitors; hit rate 0.99% among 72,000; HEK293-V1b, vasopressin-stimulated pERK AlphaScreen; AID 995; also: % is scaled to controls: 0 for no effect and ±100 for the full control effect; nearly all actives have a fitted effect of over 55% in size
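Overnight-seeded V1b-HEK293 cells in 1% FBS got compound, then vasopressin (25 nM final, 5 min, 37C), then lysis buffer. AlphaScreen detection of phospho-ERK; activity normalized to basal and full-stimulation controls.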
* hit, by the source's call; [ ] = dose if it differs, or a comment. In the library only some 6.1% were active in any assay of this set; here they are far more common. Unless noted, calls follow the shape of the dose curve; as a rule, active = well fitted curve in the direction sought with a large enough effect; inconclusive = small, poorly fitted or top-dose-only effect, or another doubt; inactive = no such curve, though single readings can be large; an effect the other way counts as inactive or inconclusive. Potency is read from the fitted curve at half-maximal effect.

CC(=O)N1C2(C=CC1(C)C(=O)NCc1cc(F)cc(C(F)(F)F)c1)CCCCC2 (stereo not given) was read as TSHR agonist -2%, HEK293 cAMP cs 12% and ERK AVP block -11%.
COC(=O)c1ccc(NC(=O)Nc2ccc(F)cc2)cc1 was read as TSHR agonist 14%, Luciferase inh 20µM*, GBA mod >77, Bst PK mod inactive, HEK293 cAMP cs 15% and ERK AVP block inconclusive.
`Nc1nc(CSc2ccccn2)nc(Nc2ccccc2)n1` gave TSHR agonist inconclusive, Luciferase inh 20µM*, GBA mod >77, HEK293 cAMP cs inconclusive and ERK AVP block -20%.
CC1(C)Cc2ccccc2-c2nnc(SCC(=O)Nc3nc4ccccc4s3)n21 was read as TSHR agonist inconclusive, Luciferase inh -3%, GBA mod >77, Bst PK mod >57, HEK293 cAMP cs 5µM* and ERK AVP block 53%.
COc1ccc(OC)c(C(=O)Cn2nnc3ccccc3c2=O)c1 was read as TSHR agonist 1%, Luciferase inh 2%, GBA mod >77, Bst PK mod >57, HEK293 cAMP cs 8% and ERK AVP block 8%.
For CC(=O)Nc1cccc(NC(=O)CSc2ncc(-c3ccc(Cl)cc3)n2Cc2ccco2)c1 the results were TSHR agonist inconclusive, Luciferase inh 1%, Bst PK mod >57, HEK293 cAMP cs 25µM* and ERK AVP block 14%.
COc1ccc(S(=O)(=O)N2CCn3c2nc2ccccc23)cc1 was read as TSHR agonist 27%, Luciferase inh 0%, GBA mod >77, Bst PK mod >57, HEK293 cAMP cs 30% and ERK AVP block 2%.
For CCOC(=O)N1CCN(c2ncnc3c2[nH]c2ccc(OC)cc23)CC1 the results were Luciferase inh -2%[25.5 µM] and Bst PK mod >26.
For C=C(C)CC1(c2ccccc2)Oc2ccccc2-c2nc3cc(Cl)c(Cl)cc3nc21 (stereo not given) the results were TSHR agonist -4%[11.4 µM], HEK293 cAMP cs -3%[11.4 µM] and ERK AVP block 26%[11.5 µM].
`O=C1c2oc3ccccc3c(=O)c2C(c2cccc(Br)c2)N1Cc1ccco1` (stereo not given) gave TSHR agonist inconclusive, Luciferase inh 1%, GBA mod >77, Bst PK mod >57, HEK293 cAMP cs 13µM* and ERK AVP block -26%.
For COc1ccc(-n2c(/C=C(\C)O)nc(=O)c3c(C)cc(C)nc32)cc1 the results were TSHR agonist inconclusive, Luciferase inh 4%, GBA mod inconclusive, Bst PK mod >57, HEK293 cAMP cs 25µM* and ERK AVP block -17%.
O=c1c(-c2cccs2)nc2cnc(N3CCOCC3)nc2n1CCc1ccccc1 was read as TSHR agonist 22%, Luciferase inh 1%[11.4 µM], HEK293 cAMP cs 10% and ERK AVP block 31%.
For NC(Cc1c[nH]c2ccccc12)C(=O)NCC(=O)O (stereo not given) the results were ERK AVP block 55%.
For COc1cc(SC)ccc1C(=O)Nc1ccc2c(c1)OCCO2 the results were Luciferase inh 1.3µM*, HEK293 cAMP cs 97% and ERK AVP block -21%.
COc1ccc(C)cc1NC(=O)CSc1nnc(-c2ccc(C)cc2)o1 was read as TSHR agonist inconclusive, Luciferase inh 0%, HEK293 cAMP cs inconclusive and ERK AVP block 27%.
For CO[C@H]1C[C@@H]2C[C@H](O)C[C@@H](CC(=O)O[C@@H](/C=C\CC(C)C)C[C@@H]3CC[C@H](C)[C@@H](C1)O3)O2 the results were TSHR agonist -7%[11.4 µM], Luciferase inh 2%[11.4 µM], HEK293 cAMP cs -3%[11.4 µM] and ERK AVP block -9%[11.5 µM].
`N#Cc1nc(COc2ccc(F)cc2)oc1N1CCN(Cc2ccccc2)CC1` gave TSHR agonist inconclusive, Luciferase inh 3%, GBA mod >77, Bst PK mod >57, HEK293 cAMP cs 6.3µM* and ERK AVP block -10%.
`c1ccc2sc(SCSc3nc4ccccc4s3)nc2c1` gave TSHR agonist 13%[11.4 µM], Luciferase inh 2%[11.4 µM], HEK293 cAMP cs 20%[11.4 µM] and ERK AVP block 54%[11.5 µM].
Screening CN(C)c1ncc2nc(-c3ccc(Cl)cc3)c(=O)n(C3CC3)c2n1 returned TSHR agonist 26%, Luciferase inh -2%[11.4 µM], HEK293 cAMP cs 14% and ERK AVP block 11%.
For CN1CCN(C(=O)CCCOc2ccc(Cl)cc2Cl)CC1 the results were TSHR agonist 3% and HEK293 cAMP cs 0%.
`CCC(CC)C(=O)NCc1ccc2c(c1)cc(C)n2C` gave TSHR agonist inconclusive, Luciferase inh -2%, GBA mod >77, Bst PK mod >57, HEK293 cAMP cs 6.3µM* and ERK AVP block 12%.
`CCn1c(C(=O)N2CCCC(C(=O)NCCCc3ccccc3)C2)cc2sccc21` (stereo not given) gave TSHR agonist inconclusive, Luciferase inh 2%, Bst PK mod >57, HEK293 cAMP cs inconclusive and ERK AVP block 16µM*.
Screening Cc1c(C(=O)OC2CCC(C)CC2)[nH]c2c1C(=O)CCC2 (stereo not given) returned TSHR agonist 13%, Luciferase inh 16µM*, HEK293 cAMP cs 11% and ERK AVP block -18%.
For CC(C)NC(=O)[C@@H]1C[C@H]1[C@@H](NC(=O)OCc1ccccc1)c1ccccc1 the results were TSHR agonist inconclusive, HEK293 cAMP cs inconclusive and ERK AVP block 0%.
Screening COC(=O)c1ccc(Oc2nc(C)cc(Oc3ccccc3)n2)cc1 returned TSHR agonist 11%, Luciferase inh 3%, GBA mod >77, Bst PK mod >57, HEK293 cAMP cs 17% and ERK AVP block 29%.
Screening Cc1cccn2cc(CNc3ccccc3)nc12 returned TSHR agonist 0%, Luciferase inh -18%, GBA mod >77, Bst PK mod >57, HEK293 cAMP cs 5% and ERK AVP block -34%.
`O=C(Nc1ccc2c(c1)OCO2)c1cccs1` gave TSHR agonist 13%, Luciferase inh inconclusive, GBA mod >77, HEK293 cAMP cs 3% and ERK AVP block -7%.
For c1ccc(CCc2ccccc2-c2nc(-c3ccccn3)no2)cc1 the results were TSHR agonist inconclusive, Luciferase inh 1%, GBA mod >77, HEK293 cAMP cs 25µM* and ERK AVP block 8%.
O=C(Nc1ccc(CN2CCOCC2)cc1)c1cc2ccccn2n1 was read as TSHR agonist -1%, Luciferase inh 4µM*, HEK293 cAMP cs 13% and ERK AVP block inconclusive.
For Cc1cc(NC(=O)c2oc3ccccc3c2C)ccc1-n1cnnn1 the results were Luciferase inh 10µM*, Bst PK mod inactive, HEK293 cAMP cs 28% and ERK AVP block -4%.

From PubChem
